Screens: PubChem, National Center for Advancing Translational Sciences (NCATS)
In the library only some 7.4% were active in any assay of this set; here they are far more common.
HEK cytotox = Cytotoxic Profiling in HEK 293 Cell Line of Diverse Libraries Using Quantitative High-Throughput Screening | HEK 293 viability, ATP luminescence (CellTiter-Glo), 48-72 h | Potency, µM (titrated, usually from 115 µM), most hits filed as inhibitors | 94,000 compounds, 6.6% hits | AID 1345083, 2018; note: nearly all actives have a fitted effect of over 60% in size
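CellTiter-Glo luminescence (cellular ATP) was read after 48 or 72 hr of compound exposure at 37 degree Celsius. Cells were HEK 293 plated at 250 cells/well.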
NIH3T3 tox = Cytotoxic Profiling in NIH 3T3 Cell Line of Diverse Libraries Using Quantitative High-Throughput Screening. NIH 3T3 viability, CellTiter-Glo ATP luminescence, 48-72 h. Potency, µM (titrated, usually from 96.7 µM), hits mostly inhibitors. 94,000 compounds, 4.3% hits. AID 1345082, 2018; note: nearly all actives have a fitted effect of over 55% in size
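ATP-dependent luminescence (CellTiter-Glo) served as the viability signal for NIH 3T3 cells treated with compound for 48 or 72 hr at 37 °C.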
Luciferase inh = Firefly luciferase inhibition profiling of diverse chemical library using quantitative high-throughput screening; Luciferin 4-monooxygenase (Photinus pyralis), P08659; purified P. pyralis luciferase, luminescence, biochemical; Potency, µM (highest dose often 115 µM), hits mostly inhibitors; 76,000 compounds, 2.5% hits; AID 1347043, 2019; note: nearly all actives have a fitted effect of over 65% in size
Target sequence (P08659 whole entry, looked up): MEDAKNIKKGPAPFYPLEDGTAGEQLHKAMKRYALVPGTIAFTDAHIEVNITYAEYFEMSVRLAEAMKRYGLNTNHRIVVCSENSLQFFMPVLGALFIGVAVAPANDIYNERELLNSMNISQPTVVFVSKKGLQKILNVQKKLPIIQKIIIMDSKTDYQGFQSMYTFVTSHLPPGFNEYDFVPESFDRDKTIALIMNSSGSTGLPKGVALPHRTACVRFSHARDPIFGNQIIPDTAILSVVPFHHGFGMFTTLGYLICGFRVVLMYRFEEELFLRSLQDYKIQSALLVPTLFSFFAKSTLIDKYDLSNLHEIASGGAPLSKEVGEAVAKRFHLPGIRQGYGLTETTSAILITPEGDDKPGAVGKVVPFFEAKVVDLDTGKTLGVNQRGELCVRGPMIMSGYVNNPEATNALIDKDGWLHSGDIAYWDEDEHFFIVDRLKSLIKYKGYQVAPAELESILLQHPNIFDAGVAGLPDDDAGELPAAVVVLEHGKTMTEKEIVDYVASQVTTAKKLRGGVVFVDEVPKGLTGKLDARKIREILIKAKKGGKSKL
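Luminescence read by CCD imaging after purified firefly luciferase (10nM final) was added to substrate buffer holding 10uM D-luciferin and 10uM ATP, pH 7.5, pre-dosed with compound.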
hNpr1 antagonist = Natriuretic polypeptide receptor (hNpr1) antagonism - Primary qHTS; Atrial natriuretic peptide receptor 1 (Homo sapiens), P16066; HEK293 hNpr1 GloSensor cGMP, ANP-stimulated luminescence; Potency, µM (top dose mostly 46.3 µM), actives largely listed as inhibitors; 76,000 compounds, 1.6% hits; calls by dose curve; note: nearly all actives have a fitted effect of over 60% in size
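HEK293 cells stably expressing human Npr1 and cGMP GloSensor pGS-40F, loaded 2 h with 2% GloSensor reagent, given compound 30 min at room temperature. Luminescence read before and 20 min after 0.1 nM hNppA.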
SNCA viab count = GF-AFC viability counterscreen for inhibitors of alpha-synuclein gene (SNCA) expression; AID 1671193, 2021; 150,000 compounds, 0.12% hits; HEK-293-SNCA-luc viability, GF-AFC fluorescence, 24 h; Potency, µM (doses to about 57.1 µM), most hits filed as cytotoxic; note: nearly all actives have a fitted effect of over 30% in size
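Cytotoxicity counterscreen: after 24 h compound treatment of genome-edited SNCA-luciferase HEK-293 cells, live-cell protease substrate GF-AFC read by fluorescence after 30 min; activity scaled between DMSO (0%) and medium-only (-100%), curves Hill-fitted.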
SNCA expr inhib = Primary qHTS assay for inhibitors of alpha-synuclein gene (SNCA) expression. HEK-293 SNCA-luciferase knock-in, luminescence, 24 h. Potency, µM (series often up to 57.2 µM), most hits filed as inhibitors. 140,000 compounds, 0.17% hits; note: nearly all actives have a fitted effect of over 45% in size
Hits are given with their value; ! = a repeat was not active; [ ] = dose if it differs, or a comment. Unless noted, calls come from the whole dose curve; as a rule, active = well fitted curve in the direction sought with a large enough effect; inconclusive = small, poorly fitted or top-dose-only effect, or another doubt; inactive = no such curve, though single readings can be large; an effect the other way counts as inactive or inconclusive.

`CC(C)N1C(=O)C2(CCCCC2)C1C(=O)N1CCOCC1` (stereo not given) gave HEK cytotox inactive, NIH3T3 tox inactive, Luciferase inh inactive, hNpr1 antagonist inactive, SNCA viab count inactive and SNCA expr inhib inactive.
Screening CCCN1C(=O)Cc2cc(C(=O)NCc3ccccc3C(F)(F)F)ccc21 returned HEK cytotox inactive, NIH3T3 tox inconclusive, Luciferase inh inactive, hNpr1 antagonist inactive, SNCA viab count inactive and SNCA expr inhib inactive.
Screening CN1CC(=O)N(C2CNC2)Cc2c1ncnc2N1CCCCC1 returned HEK cytotox inactive, NIH3T3 tox inactive, SNCA viab count inactive and SNCA expr inhib inactive.
For C[C@H](Nc1cc2c(-c3ccc4c(c3)OCO4)noc2cn1)c1ccccc1 the results were SNCA viab count inactive.
CCn1nc(C)c(-c2cc(C(=O)N3CCC(CCOc4ccccc4OC)C3)no2)c1C (stereo not given) was read as HEK cytotox 45µM, NIH3T3 tox inconclusive, Luciferase inh inactive, hNpr1 antagonist inactive, SNCA viab count inactive and SNCA expr inhib inconclusive.
`CC(C)(C)CC(=O)N1CCC(O)(c2csc(CN3CCc4ccccc4C3)n2)CC1` gave HEK cytotox 71µM, NIH3T3 tox inconclusive, Luciferase inh inactive, hNpr1 antagonist inactive, SNCA viab count inactive and SNCA expr inhib inconclusive.
C#CCNC(=O)c1nc(-c2cccc(C(F)(F)F)c2)c2ccccn12 was read as HEK cytotox 50µM, NIH3T3 tox inconclusive, Luciferase inh inactive, hNpr1 antagonist inactive, SNCA viab count inactive and SNCA expr inhib inactive.
Screening CCn1cc(S(=O)(=O)N2C[C@@H](Oc3cccnc3)C[C@H]2C(=O)NCCOC)cn1 returned HEK cytotox inactive, NIH3T3 tox inactive, Luciferase inh inactive, hNpr1 antagonist inactive, SNCA viab count inactive and SNCA expr inhib inactive.
Screening COc1ccc(-c2nc(C(C)C)nc3c2CCN(C(=O)c2ccc(C(F)(F)F)cc2)CC3)cc1 returned HEK cytotox 31.6µM, NIH3T3 tox 28.2µM, Luciferase inh inactive, hNpr1 antagonist inactive, SNCA viab count inactive and SNCA expr inhib inactive.
COC1CCC(C(=O)N2CC(CNc3ccccc3)C3(C2)CN(c2ccccc2)C3)CC1 (stereo not given) was read as HEK cytotox 63.1µM, NIH3T3 tox 44.7µM, Luciferase inh inactive, hNpr1 antagonist inactive, SNCA viab count inactive and SNCA expr inhib inconclusive.
CN1CCC(Oc2ccc(C(=O)NCCc3ccccn3)cn2)CC1 was read as HEK cytotox inactive, NIH3T3 tox inactive, Luciferase inh 39.8µM, hNpr1 antagonist inactive, SNCA viab count inactive and SNCA expr inhib inactive.
For O=C(CCc1c[nH]c2ccccc12)N1CCC([C@@H]2CNC[C@H]2CO)CC1 the results were HEK cytotox inactive, NIH3T3 tox inactive, Luciferase inh inactive, hNpr1 antagonist inactive, SNCA viab count inactive[12.5 µM] and SNCA expr inhib inactive.
CCN1c2cc(C(=O)Nc3ccc(F)c(F)c3)ccc2C(=O)N2CCCCC21 (stereo not given) was read as HEK cytotox 39.8µM, NIH3T3 tox inconclusive, Luciferase inh inactive, hNpr1 antagonist inactive, SNCA viab count inactive[12.5 µM] and SNCA expr inhib inactive.
For Cc1ccc(NC(=O)Cn2ccn3nc4c(c3c2=O)CCCCC4)cc1C the results were HEK cytotox 40µM, NIH3T3 tox inactive, Luciferase inh inactive, hNpr1 antagonist inconclusive, SNCA viab count inactive and SNCA expr inhib inactive.
Screening CCOC(=O)C[C@@H]1C[C@@H](C(C)C)[C@H](CNC(=O)c2ccc(F)cc2)C=C1C returned HEK cytotox 35µM, NIH3T3 tox inconclusive, Luciferase inh inactive, hNpr1 antagonist inconclusive, SNCA viab count inconclusive and SNCA expr inhib inconclusive.
Cn1ccc(NC(=O)C2(C)CCCc3cnc(NCc4ccccc4)nc32)n1 (stereo not given) was read as HEK cytotox inconclusive, NIH3T3 tox 45µM, Luciferase inh inactive, hNpr1 antagonist inactive, SNCA viab count inactive and SNCA expr inhib inactive.
For OC1CCC(NCc2ccc(-c3cnc4c(OCc5ccccc5)nccn34)cc2)CC1 (stereo not given) the results were HEK cytotox 50.1µM, NIH3T3 tox 22.4µM, Luciferase inh inactive, hNpr1 antagonist inactive, SNCA viab count inactive and SNCA expr inhib inactive.
`Cc1ccc(-c2cnc([C@@H]3COCCN3Cc3ccccc3F)[nH]2)cc1` gave HEK cytotox inconclusive, NIH3T3 tox inconclusive, Luciferase inh inactive, hNpr1 antagonist inactive, SNCA viab count inactive and SNCA expr inhib inactive.
Cc1nn(-c2ccccc2)c2c1C(C(C)C)N(C1CCCN(C(=O)Cc3cccc(Cl)c3)C1)C2=O (stereo not given) was read as HEK cytotox 28µM and NIH3T3 tox inconclusive.
For O=C(C1CN(C2CCCC2)C(=O)N1)N1CCN(c2ncccn2)CC1 (stereo not given) the results were HEK cytotox inactive, NIH3T3 tox inactive, SNCA viab count inactive[12.5 µM] and SNCA expr inhib inactive.
Screening O=[S+]([O-])(c1ccccc1)N1CC(N2CCc3ccccc32)C1 returned HEK cytotox inconclusive, NIH3T3 tox inconclusive, SNCA viab count inactive and SNCA expr inhib inactive.
For Cc1ccsc1C(=O)N1CCC(n2cc(-c3nc(-c4ccccc4)no3)nn2)CC1 the results were HEK cytotox 39.8µM, NIH3T3 tox inactive, Luciferase inh inactive, hNpr1 antagonist inconclusive, SNCA viab count inactive and SNCA expr inhib inactive.
CC(C)(Oc1nn(CC2CCOCC2)c2ccccc12)C(=O)NCCc1ccccc1 was read as HEK cytotox 100µM, NIH3T3 tox inconclusive, Luciferase inh inactive, hNpr1 antagonist inactive, SNCA viab count inactive and SNCA expr inhib inactive.
For CCOC(=O)C1(Cc2cccc(OC)c2)CCCN(C(=O)COc2ccccc2)C1 (stereo not given) the results were HEK cytotox inconclusive, NIH3T3 tox inactive, Luciferase inh 35µM, hNpr1 antagonist inactive, SNCA viab count inactive and SNCA expr inhib inactive.
`Cc1ccc(C(=O)N2CCN(c3cc(C(F)(F)F)ncn3)CC2)s1` gave HEK cytotox inconclusive, NIH3T3 tox inconclusive, Luciferase inh inactive, hNpr1 antagonist inactive, SNCA viab count inactive and SNCA expr inhib inactive.
O=C1CC2(CCN(CC3CCNC3)C2)Nc2ccccc2N1 (stereo not given) was read as HEK cytotox inactive, NIH3T3 tox inactive, SNCA viab count inactive and SNCA expr inhib inactive.
`COc1cc(-c2onc(C)c2C(=O)NCCC(c2ccccc2)c2ccccc2)cc(OC)c1OC` gave HEK cytotox 35µM, NIH3T3 tox inconclusive, Luciferase inh inactive, hNpr1 antagonist inactive, SNCA viab count inactive and SNCA expr inhib inactive.
`O=C(NCCOc1ccccc1)c1nc2c(o1)CCN(Cc1c(F)cccc1F)CC2` gave HEK cytotox inconclusive, NIH3T3 tox inconclusive, Luciferase inh inactive, hNpr1 antagonist inactive, SNCA viab count inactive and SNCA expr inhib inactive.
